High-throughput results from PubChem BioAssay.
Only some compounds are listed: those with a hit (about 9.3% of all), similar ones and a draw of the others.
HCV inh – qHTS Assay for Inhibitors of Hepatitis C Virus (HCV) | Huh7.5.1 HCVcc-Cre infection, luciferase reporter, 44 h | Potency, µM (doses to about 41.8 µM), inactives show at the top dose activity change, negative = inhibition, hits mostly inhibitors | 340,000 tested, 3.4% active | AID 651820, 2012; further: potency means the concentration at half of the fitted maximal effect
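Cells (1,000/well) were plated 4 h before compound, then infected with HCVcc-Cre virus (~0.5 moi). After 44 h further culture, infection was read as luciferase luminescence following a 15 min substrate incubation at room temperature.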
FMDV inh – High Throughput Screening for Foot and Mouth Disease Virus Antivirals; FMDV antiviral cell-based qHTS; Potency, µM (top dose mostly 57.9 µM), for inactives: top-dose activity change, negative = inhibition, most hits filed as inhibitors; 410,000 tested, 1.2% active; AID 1159524, 2015; calls by dose curve; tested in HEK293T cells; further: read-out not given here; potency means the concentration at half of the fitted maximal effect; nearly all actives have a fitted effect of over 45% in size
Sm TGR inh – qHTS Assay for the Inhibitors of Schistosoma Mansoni Peroxiredoxins. Schistosoma mansoni thioredoxin glutathione reductase (TGR), Q962Y6. purified TGR, DTNB reduction, TNB absorbance 405 nm. Potency, µM (series often up to 114 µM), without a hit: at the top dose activity change, negative = inhibition, most hits filed as inhibitors. 360,000 tested, 3% active; further: potency means the concentration at half of the fitted maximal effect; nearly all actives have a fitted effect of over 60% in size
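TGR 20 nM + NADPH 100 uM (dispensed conc.), cpd preinc 15 min RT; start with NADPH (500 uM addition) then DTNB (15 mM addition). Kinetic TNB absorbance, 405 nm filter. Four-parameter Hill fit across titration.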
HCMV antiviral – qHTS Assay for inhibitors of the human cytomegalovirus (HCMV); HFF cells, HCMV-luciferase reporter, 72 h; hits give low values; activity change, negative = inhibition, % at 57.5 µM; 410,000 tested, 4.5% active; in the data active means activity change below about -60%; inconclusive means no clear call, values can overlap the other calls; inactive means above about -39%
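Screen run at 2 compound doses on HFFs infected with reporter HCMV, MOI 1 PFU/cell. Luciferase activity from cell lysates at 72 h post infection gave inhibition relative to buffer-only and Salinomycin wells.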
VACV mCherry inh – qHTS for Stage-Specific Inhibitors of Vaccinia Orthopoxvirus: mCherry Reporter Primary qHTS; 310,000 tested, 0.63% active; Potency, µM (series often up to 36.5 µM), for inactives: at the highest dose activity change, negative = inhibition, most hits filed as inhibitors; Vaccinia virus mCherry reporter infection, fluorescence; calls by dose curve; tested in A549 cells; further: potency means the concentration at half of the fitted maximal effect; nearly all actives have a fitted effect of over 35% in size
VACV Venus inh – qHTS for Stage-Specific Inhibitors of Vaccinia Orthopoxvirus: Venus Reporter Primary qHTS. Vaccinia virus Venus reporter expression, fluorescence. Potency, µM (doses to about 36.5 µM), for inactives: at the top dose activity change, negative = inhibition, actives largely listed as inhibitors. 330,000 tested, 0.46% active; calls by dose curve; tested in A549 cells; further: potency means the concentration at half of the fitted maximal effect; nearly all actives have a fitted effect of over 30% in size
Starred values were filed as active, the others as inactive; i = inactive; ? = inconclusive; . = no result shown; [ ] = dose if it differs, or a comment. Unless noted, the call rests on the fitted dose curve; in most records, active means well fitted curve in the direction sought with a large enough effect; inconclusive means small, poorly fitted or top-dose-only effect, or another doubt; inactive means no such curve, though single readings can be large; an effect the other way counts as inactive or inconclusive. On the % scale 0 is the no-effect control and ±100 the full control effect.

SMILES | HCV inh | FMDV inh | Sm TGR inh | HCMV antiviral | VACV mCherry inh | VACV Venus inh
CCn1cc([N+](=O)[O-])c(C(=O)Nc2ccn(C34CC5CC(CC(C5)C3)C4)n2)n1 | 9.5% | -21.7% | -8.8% | -31.8 | -17.7% | -16.1%
COc1ccc(CCCNC(=O)C2Cc3c(-c4ccc(NC(C)=O)cc4)ccnc3O2)cc1 (centres undefined) | . | -21.4% | . | 18.1 | i | ?
COc1cccc(C(=O)Nc2cccc(-c3nnc(-c4ccco4)o3)c2)c1 | 22.4µM* | 14.1µM* | 10.1% | ? | ? | ?
Cc1ccc(NC(=O)c2cc(-c3cccs3)on2)cc1C | 1.7% | 36.6% | -40.6% | -12.6 | -26.1% | -11.4%
COc1cccc(NC(=O)C2CC2)c1 | 6.9% | -9.9% | -1.3% | 61.2 | i | -4.0%
CCC(C)(C)c1ccc(OCCCC[n+]2ccccc2)c(C(C)(C)CC)c1 | ? | 31.6µM* | 0.1% | -98.4* | . | .
COc1ccc(CCNc2ncnc3cc(OC)c(OC)cc23)cc1OC | 10µM* | 20µM* | . | -21.3 | i | -21.4%
O=C(NCC(c1ccc(F)cc1)N1CCOCC1)c1ccc([N+](=O)[O-])o1 (centres undefined) | ? | -10.8% | . | -87.1* | -21.7% | -26.0%
O=C(C1CCCN(C2CC(=O)N(c3ccc(F)cc3)C2=O)C1)N1CCCC1 (centres undefined) | 27.6% | -7.9% | ? | 34.3 | -5.9% | -3.8%
O=C(COc1coc(CN2CCN(c3ccccc3)CC2)cc1=O)Nc1ccccc1 | 0.8% | -20.5% | ? | 10.0 | -8.7% | -3.1%
Cc1cc(/C=N/NC(=O)c2cccs2)c(C)n1-c1ccccc1 | ? | 12.6µM* | -6.3% | ? | . | .
CCOC(=O)c1csc(NC(=O)c2ccc(OCC)cc2)n1 | 2.51µM* | ? | 7.3% | -60.8* | ? | -26.3%
Cn1cc(S(=O)(=O)N2CCCCCC2)cc1C(=O)N1CCN(c2cccc(C(F)(F)F)c2)CC1 | . | 0.0% | -3.5% | -33.5 | -25.6% | -25.0%
CCC(C)n1c(=O)c2sccc2n2c(CCCC(=O)N3CCC(C(N)=O)CC3)nnc12 (centres undefined) | 12.7% | -6.5% | 7.08µM* | 0.0 | i[7.34 µM] | 0.0%[7.34 µM]
Cc1ccc(-n2ncc3c(SCc4ccccn4)ncnc32)c(C)c1 | ? | ? | 3.5% | -101.4* | 5.01µM* | 5.1%
CCOC(=O)c1c(NC(=O)CSc2nnc(-c3c[nH]c4ccccc34)n2CCOC)sc2c1CCCC2 | 11.2µM* | -15.3% | -11.9% | ? | ? | ?
CCC(=O)/C=C1/Sc2ccc(OC)cc2N1CCO | -3.4% | -21.3% | 23.3% | ? | i | -5.3%
C(#Cc1ccccc1)C[N+]1(CC#Cc2cccc3ccccc23)CCCC1 | ? | ? | ? | -100.4* | . | .
Cc1cc2oc(C(=O)N3CCN(Cc4ccccc4)CC3)c(C)c2cc1C | -6.0% | 43.8% | . | 77.7 | . | .
CCN1CCN(CCNC(=O)c2ccc3c(c2)N(Cc2ccc(F)cc2)C(=O)/C(=C/c2ccccc2)S3)CC1 | ? | 6.2% | -4.7% | -80.9* | ? | ?
COCCN(C(=O)CC1C(=O)NCCN1Cc1ccc(-c2ccccc2)cc1)C(C)C (centres undefined) | 9.5% | -12.5% | 39.8µM* | -22.9 | . | .
COc1ccc(NC(=O)CSc2nc(-c3cccs3)cc(C(F)(F)F)n2)cc1OC | . | ? | 5.5% | -68.7* | ? | ?
CCC(=O)Nc1sc2c(c1C(=O)OC)CCN(Cc1ccccc1)C2 | ? | -15.3% | -22.8% | 9.4 | ? | -9.1%
CCN1CCN(Cc2ccc(NC(=O)c3cc(NC(=O)c4cc(C)on4)cc(OC)c3)cc2C(F)(F)F)CC1 | ? | ? | 1.5% | -29.0 | -15.4% | ?
Cc1c(Cl)cccc1NC(=O)CCCN1C(=O)c2cccnc2C1=O | 3.9% | -12.4% | 7.1% | 52.6 | i | -2.8%
SMILES | HCV inh | FMDV inh | Sm TGR inh | HCMV antiviral | VACV mCherry inh | VACV Venus inh
Nc1ccccc1C(=O)NCc1ccco1 | 6.8% | 2.0% | ? | 1.2 | i | -1.7%
Cc1ccc(NC(=O)C2=CC(c3cccs3)=NS(=O)(=O)N2C)cc1 | ? | -7.7% | -12.5% | 12.4 | -5.3% | -21.8%
Cc1cc(F)ccc1N1CCC(N2CCN(C(C)C)C(CCO)C2)CC1 (centres undefined) | ? | -7.3% | 39.8µM* | -11.8 | -4.8% | -8.9%
CSCCC(NC(=O)c1ccco1)C(=O)NCc1ccc(F)cc1 (centres undefined) | 10.9% | -2.5% | -6.5% | 1.5 | . | .
O=C(NCCc1cccc(Cl)c1)c1ccc(OC2CCN(Cc3ccccn3)CC2)cc1 | ? | 28.2µM* | -27.3% | -71.0* | . | .
COc1ccc(-c2nc(-c3cccs3)no2)cc1 | 0.2% | 7.08µM* | 1.5% | -34.8 | -11.7% | -17.9%
CCC(C)(C)n1nnnc1C(c1cc2ccc(OC)cc2[nH]c1=O)N1CCc2ccccc2C1 (centres undefined) | ? | -11.8% | ? | -75.2* | . | .
COc1cc(/C=C2\C(=N)N3N=C(S(C)(=O)=O)SC3=NC2=O)ccc1OC(=O)c1ccco1 | 18.2% | -20.6% | ? | -29.4 | . | .
COc1ccc(CNCc2cccc(Oc3ccccc3)c2)cc1 | ? | -28.0% | 0.5% | -27.2 | -4.8% | -4.3%
COc1cc(NC(=O)c2cc3ccccc3cc2O)c(OC)cc1Cl | 10µM* | 12.6µM* | -12.9% | -100.6* | . | .
O=C(Nc1ccccc1C(F)(F)F)c1cc(-c2ccccc2O)on1 | 4.0% | 73.1% | 0.4% | 24.7 | . | .
S=C(NCc1cccs1)Nc1cccc(Cl)c1Cl | -22.2% | 47.4% | ? | -79.4* | i | -16.2%
CCc1nn(C(C)C(=O)NCc2ccc(Cl)cc2)c(=O)c2cc3occc3n12 (centres undefined) | ? | 6.8% | 2.8% | -3.0 | i | -10.3%
CC(=O)c1ccccc1NC(=O)CCN1C(=O)C2CCCCC2C1=O (centres undefined) | 10.9% | -1.1% | . | 17.8 | -11.9% | -3.2%
CC1Cc2ccccc2N1C(=O)CN1CCC(n2nnc3cc(C(F)(F)F)ccc32)CC1 (centres undefined) | ? | 20µM* | 2.7% | -39.1 | -27.7% | ?
O=C(CCc1nc2ccccc2c(=O)[nH]1)N1CCN(C/C=C/c2ccccc2)CC1 | ? | 20µM* | 3.6% | 13.3 | . | .
